PubChem BioAssay AID602329 (Broad Institute, 2012)
Screen size: about 360,000 compounds; about 510 (0.14%) were called active. Shown is part of a subset that was picked to be rich in actives. Unmarked numbers belong to inactive results.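 The calls were made as follows: active = mean normalized replicate activity at least 40 and at least half of replicates scoring 40 or more; inconclusive = only one of the two criteria met; inactive = mean below 40 and under half of replicates reaching 40.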

The compounds below were run against DNA repair and recombination protein RAD54-like (Homo sapiens) (UniProt Q92698) (assay: inhibitors of human RAD54 branch migration, primary screen, biochemical, fluorescence, single point (AID 602329;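 also: 0% = median of neutral control wells and 100% = median of positive control wells; inhibitors cause a drop in the FAM fluorescence signal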)). Conditions: RAD54 Holliday junction branch migration, FAM/BHQ fluorescence; at 10.4 µM; hits give high values.
Chain of DNA repair and recombination protein RAD54-like (Homo sapiens) (Q92698 whole entry, looked up): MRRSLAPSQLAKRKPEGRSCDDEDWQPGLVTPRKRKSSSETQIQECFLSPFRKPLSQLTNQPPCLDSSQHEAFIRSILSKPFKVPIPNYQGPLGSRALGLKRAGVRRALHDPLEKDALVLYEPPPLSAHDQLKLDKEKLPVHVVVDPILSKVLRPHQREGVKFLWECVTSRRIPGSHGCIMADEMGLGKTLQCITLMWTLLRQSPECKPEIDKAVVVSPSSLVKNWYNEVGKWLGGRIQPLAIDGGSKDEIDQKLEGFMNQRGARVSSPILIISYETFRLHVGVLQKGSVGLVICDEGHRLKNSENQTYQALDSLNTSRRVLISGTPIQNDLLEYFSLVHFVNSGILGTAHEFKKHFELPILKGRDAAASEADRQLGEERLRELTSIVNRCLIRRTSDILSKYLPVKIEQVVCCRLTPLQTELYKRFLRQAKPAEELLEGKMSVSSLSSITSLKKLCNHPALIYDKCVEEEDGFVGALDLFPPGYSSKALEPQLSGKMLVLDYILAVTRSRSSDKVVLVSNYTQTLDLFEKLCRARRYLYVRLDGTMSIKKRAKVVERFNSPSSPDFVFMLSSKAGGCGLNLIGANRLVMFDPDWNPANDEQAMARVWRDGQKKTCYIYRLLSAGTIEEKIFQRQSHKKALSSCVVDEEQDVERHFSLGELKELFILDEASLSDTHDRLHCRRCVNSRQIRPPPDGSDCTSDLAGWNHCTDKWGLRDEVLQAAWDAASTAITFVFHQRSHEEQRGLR

| Compound | inhibition |
| --- | --- |
| CCC(=O)N1C[C@@H](C)[C@H](OC)CN(C)C(=O)c2ccc(NC(=O)c3cc(C)on3)cc2OC[C@H]1C | -6.97% |
| CO[C@H]1CN(C)C(=O)c2cc(NC(=O)C3CCC3)ccc2OC[C@H](C)N(Cc2nccs2)C[C@H]1C | 2.2% |
| CC(C)NC(=O)N(C)C[C@@H]1Oc2ncc(-c3ccc(C(=O)N(C)C)cc3)cc2C(=O)N([C@H](C)CO)C[C@H]1C | -0.445% |
| COc1ccc(NC(=O)Nc2ccc3c(c2)CC(=O)N([C@@H](C)CO)C[C@H](C)[C@@H](CN(C)CC2CCCCC2)O3)cc1 | 3.95% |
| CC(C)n1cnc2c(NCc3ccccc3)cc(OCC3CCN(C)CC3)cc21 | 78.7% (active) |
| C[C@@H]1CN([C@@H](C)CO)C(=O)c2cccc(NS(=O)(=O)c3ccccc3)c2O[C@@H]1CN(C)S(=O)(=O)c1ccc(F)cc1 | -8.79% |
| COc1ccc(NC(=O)Nc2ccc3c(c2)CC(=O)N([C@@H](C)CO)C[C@@H](C)[C@@H](CN(C)Cc2ccc(Cl)c(Cl)c2)O3)cc1 | 12.1% |
| CCCN(C)C[C@H]1Oc2cc(-c3ccc(C)cc3)ccc2S(=O)(=O)N([C@H](C)CO)C[C@H]1C | -15% |
| CN1c2ccc(Br)cc2[C@@H]2[C@@H](CCN2S(=O)(=O)c2ccc(F)cc2)[C@@H]1CO | -1.32% |
| COc1ccccc1NC(=O)N1[C@H](C#N)[C@H](c2ccccc2)[C@H]1CO | 10.5% |
| O=C(N[C@H]1CC[C@@H](CCNS(=O)(=O)c2cccc(Cl)c2)O[C@@H]1CO)c1ccncc1 | -2.66% |
| CCC(=O)N(C)C[C@H]1Oc2ncc(-c3ccc(C)cc3)cc2C(=O)N([C@@H](C)CO)C[C@@H]1C | 12% |
| CN1C(=O)c2cc(NS(=O)(=O)c3ccc(Cl)cc3)ccc2OC[C@@H]2O[C@H](CC(=O)O)CC[C@@H]21 | -1.23% |
| C[C@H]1CN([C@@H](C)CO)C(=O)c2cc(C#CCN(C)C)cnc2O[C@H]1CN(C)C(=O)Cc1ccccc1 | 3.35% |
| CCCNC(=O)C[C@@H]1CC[C@@H]2[C@H](COc3ccc(NC(=O)c4cc(F)cc(F)c4)cc3C(=O)N2C)O1 | 1.51% |
| CC(=O)N1[C@H](CO)[C@@H](c2ccccc2)[C@@H]1CN(CC(C)C)C(=O)c1ccccn1 | -0.684% |
| Cc1ccc(S(=O)(=O)N(C)C[C@H]2Oc3ccc(NC(=O)C4CC4)cc3C(=O)N([C@H](C)CO)C[C@H]2C)cc1 | 8.82% |
| CCN(C[C@@H]1[C@@H](c2ccccc2)[C@H](CO)N1C(C)=O)C(=O)NC(C)C | -5% |
| CO[C@@H]1CN(C)C(=O)c2cc(NS(=O)(=O)CC(F)(F)F)ccc2OC[C@@H](C)N(Cc2ccccn2)C[C@H]1C | -9.64% |
| COc1ccc(S(=O)(=O)N(C)C[C@@H]2OCCCC[C@@H](C)Oc3ccc(NC(=O)CCCN(C)C)cc3C(=O)N([C@@H](C)CO)C[C@@H]2C)cc1 | -3.63% |
| O=C(NCCN1CCN(Cc2ccccc2)CC1)c1cc2c(=O)[nH]c3ccccc3c2s1 | -0.046% |

| Compound | inhibition |
| --- | --- |
| CO[C@@H]1CN(C)C(=O)c2cc(NC(=O)C3CCCC3)ccc2OC[C@@H](C)N(Cc2ccc(F)cc2)C[C@H]1C | -4.74% |
| C[C@@H]1CN([C@H](C)CO)C(=O)c2cccc(NS(=O)(=O)c3ccc(Cl)cc3)c2O[C@@H]1CN(C)Cc1ccc(Cl)c(Cl)c1 | -2.03% |
| CCNC(=O)C[C@@H]1CC[C@@H]2[C@@H](COc3ccc(NC(=O)c4cccc(C(F)(F)F)c4)cc3C(=O)N2C)O1 | 7.26% |
| CO[C@@H]1CN(C)C(=O)c2ccc(NC(=O)C3CCCC3)cc2OC[C@H](C)NC[C@@H]1C | 4.25% |
| CC1CCN(CCCn2c(SCC(=O)NC3CCCC3)nc3ccccc3c2=O)CC1 | -8.12% |
| CCNC(=O)C[C@@H]1CC[C@@H]2[C@H](COC[C@H](O)CN2S(=O)(=O)c2ccc(Oc3ccccc3)cc2)O1 | -6.18% |
| CN1c2ccc(-c3ccccc3)cc2[C@@H]2[C@@H](CCN2C(=O)c2ccccc2F)[C@@H]1CO | 4.56% |
| COc1ccc(CCn2c(=N)c(C(=O)NCC3CCCO3)cc3c(=O)n4cccc(C)c4nc32)cc1OC (stereo unspecified) | 52.7% (active) |
| CCC(=O)N(C)C[C@@H]1Oc2ncc(/C=C/c3ccccc3)cc2C(=O)N([C@@H](C)CO)C[C@H]1C | 0.476% |
| C[C@@H]1CN([C@@H](C)CO)S(=O)(=O)c2ccc(-c3ccccc3F)cc2O[C@H]1CN(C)Cc1cncnc1 | -6.21% |
| C[C@@H]1CN([C@H](C)CO)C(=O)c2cccc(NC(=O)Nc3ccc4c(c3)OCO4)c2O[C@@H]1CN(C)Cc1ccccc1 | -7.8% |
| C[C@@H]1CN([C@H](C)CO)C(=O)c2cccc(NS(=O)(=O)c3ccc(F)cc3)c2O[C@@H]1CN(C)S(=O)(=O)c1ccccc1 | 2.48% |
| COc1cccc(C#Cc2ccc([C@H]3[C@@H](CO)N(C(=O)c4ccccn4)[C@H]3C#N)cc2)c1 | -3.06% |
| Cc1ccc(S(=O)(=O)N(C)C[C@@H]2Oc3ccc(NC(=O)Nc4ccc5c(c4)OCO5)cc3C(=O)N([C@@H](C)CO)C[C@@H]2C)cc1 | 2.81% |
| COCC#Cc1cnc2c(c1)C(=O)N([C@H](C)CO)C[C@H](C)[C@H](CN(C)C(=O)Nc1cc(F)ccc1F)O2 | 0.435% |
| O=C(COC(=O)CCCN1C(=O)c2cccc3cccc(c23)C1=O)NC1CCS(=O)(=O)C1 (stereo unspecified) | -5.27% |
| C[C@@H](NC(=O)C[C@H]1CC[C@H](NS(=O)(=O)c2cccc(F)c2)[C@H](CO)O1)c1ccccc1 | 0.335% |
| Cc1cc(Nc2cc(N3CCN(C)CC3)nc(Sc3ccc(NC(=O)C4CC4)cc3)n2)n[nH]1 | 17.6% |
| C[C@@H]1CN([C@@H](C)CO)C(=O)c2cc(NS(=O)(=O)c3ccccc3)ccc2O[C@@H](C)CCCCO[C@H]1CN(C)C(=O)C1CCCCC1 | -16.2% |
| Cc1cccn2c(=O)c3cc(C#N)c(=O)n(CCCN4CCOCC4)c3nc12 | 56.4% (active) |
